Sfp inh – blocks B. subtilis Sfp PPTase activity; hit rate 3.5% among 310,000; Potency, µM, usual class: inhibitors; Biochemical Sfp PPTase activity, qHTS; Q9F4F7;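 note: the enzyme is Sfp with the accession as filed and its product quenches rhodamine fluorescence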
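Compounds were incubated with enzyme (final 15 nM) for 15 min at room temperature before substrate addition started the reaction. Fluorescence at 525 nm excitation, 598 nm emission was recorded immediately and after 30 minutes.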
CCT modulator – cytosolic chaperonin activity modulation; purified chaperonin ATPase assay, HTRF ADP detection, 30 min; activity change, % (no concentration beside the values), hits read low; hit rate 0.3% among 360,000; in the data active = activity change below about -30%
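First, chaperonin was dispensed at 40 nM or 20 nM final depending on batch activity. Next, compounds were pinned at 76 uM and ATP added at 10 uM. After 30 min at 37 °C, ADP detection reagents ran 30 min at ambient temperature.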
MmCpn inh – blocks the Methanococcus maripaludis chaperonin Mm-Cpn; purified Mm-Cpn ATPase, ADP Transcreener TR-FRET; Potency, µM (titrated, usually from 76.9 µM), most hits filed as inhibitors; hit rate 0.031% among 330,000; note: nearly all actives have a fitted effect of over 80% in size
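ATP (10 uM final) was added to archaeal chaperonin (25 nM final) after 10 min exposure to test compound at 37°C; after 30 min further incubation, ADP was detected by competitive TR-FRET.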
PLK1 PBD inh – blocks phosphopeptide binding to human PLK1 polo-box domain. P53350. Plk1 PBD binding of FITC phosphopeptide, fluorescence polarization. Potency, µM, most hits filed as inhibitors. hit rate 2.8% among 360,000; note: series mostly up to about 57 µM; nearly all actives have a fitted effect of over 65% in size
VDR inhibitor – inhibitors of human vitamin D receptor | P11473 | VDR-SRC2-3 peptide fluorescence polarization, 2 h | Potency, µM, usual class: inhibitors | hit rate 0.93% among 400,000
Target sequence (P11473 whole entry, looked up): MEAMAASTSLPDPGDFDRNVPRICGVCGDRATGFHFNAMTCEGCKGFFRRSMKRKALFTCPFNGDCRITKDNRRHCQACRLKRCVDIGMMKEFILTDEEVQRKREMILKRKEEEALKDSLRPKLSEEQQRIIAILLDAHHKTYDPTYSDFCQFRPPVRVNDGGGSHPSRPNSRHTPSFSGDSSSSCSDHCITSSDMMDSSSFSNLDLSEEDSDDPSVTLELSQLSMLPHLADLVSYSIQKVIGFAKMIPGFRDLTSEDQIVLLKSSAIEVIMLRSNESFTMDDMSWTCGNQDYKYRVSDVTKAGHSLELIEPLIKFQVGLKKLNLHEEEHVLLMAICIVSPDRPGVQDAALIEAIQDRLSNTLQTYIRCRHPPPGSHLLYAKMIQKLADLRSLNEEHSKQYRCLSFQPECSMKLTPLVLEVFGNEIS
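Measured by FP: displacement of SRC2-3 coactivator peptide from VDR by library compounds, following a two-hour ambient incubation.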
G9a block – blocks human histone lysine methyltransferase G9a; AID 504332; Potency, µM (series often up to 102 µM), most hits filed as inhibitors; G9a H3K9 monomethylation, AlphaScreen, 2 h; hit rate 8.8% among 350,000; note: nearly all actives have a fitted effect of over 75% in size
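AlphaScreen read-out: biotin-H3K9 peptide (500 nM) methylation by 20 nM enzyme with 20 uM SAM, 2 h at room temperature after 15 min compound preincubation; anti-monomethyl H3K9 antibody plus donor/acceptor beads, 10 min dark.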
Each line names hits and unclear results; the compound was inactive in the other large screens; ! = not confirmed by another sample. Hits are enriched below; roughly 10% of the tested compounds scored in any of these assays. Unless noted, calls come from the whole dose curve; as a rule, active = well fitted curve in the direction sought with a large enough effect; inconclusive = small, poorly fitted or top-dose-only effect, or another doubt; inactive = no such curve, though single readings can be large; an effect the other way counts as inactive or inconclusive.

CCNCCNC(=O)c1c(O)c2ccccc2n(CC)c1=O	G9a block 11.2µM
O=C(O)C(=O)/C(=C\c1ccccc1)c1ccc2ccccc2n1	G9a block 79µM
C/C(=N/NC(N)=S)c1ccccc1[N+](=O)[O-]	Sfp inh 22.4µM, G9a block inconclusive
COc1cc(OC)c(NS(=O)(=O)c2coc(C(N)=O)c2)cc1Cl	G9a block 71µM
COc1cc(/C=N/N=C2\CC3CCC2(C)C3(C)C)ccc1O (stereo not drawn)	none (no result: MmCpn inh)
CCOC(=O)C(C)Sc1nc2c(c(=O)[nH]c(=O)n2C)n1Cc1ccc(Cl)cc1 (stereo not drawn)	Sfp inh inconclusive, PLK1 PBD inh 21µM, VDR inhibitor 89µM, G9a block 11µM
Cc1cc(=O)c2c(O)c3c(O)cc(O)c4c5c(O)cc(O)c6c(O)c7c(=O)cc(C)c8c1c2c(c34)c(c65)c78	Sfp inh 50µM, VDR inhibitor inconclusive, G9a block 8.9µM (no result: CCT modulator, MmCpn inh, PLK1 PBD inh)
CCN(CC)C(=O)c1sc2c(c1C)c(=O)n(Cc1ccccc1)c(=O)n2Cc1ccccc1C	none (no result: Sfp inh, CCT modulator, MmCpn inh, PLK1 PBD inh)
Cc1cc(C(=O)O)ccc1-c1ccc(/C=C2\SC(=O)N(CC(=O)Nc3ccc4c(c3)OCO4)C2=O)o1	Sfp inh 50µM (no result: CCT modulator, PLK1 PBD inh, VDR inhibitor)
Cc1oc2ncn(CC(C)C)c(=O)c2c1C(=O)NCc1cccc(Cl)c1	none (no result: Sfp inh, CCT modulator, MmCpn inh, PLK1 PBD inh)
Nc1nc(O)c(N=Nc2ccc(S(N)(=O)=O)cc2)c(=O)[nH]1	G9a block inconclusive
CC(C)c1cccc(-c2ccc3c(c2)S(=O)(=O)c2cccc(C(=O)NCc4ccco4)c2C3=O)c1	PLK1 PBD inh 42.3µM (no result: Sfp inh, G9a block)
Cc1ccc(NC(=O)c2ccc(NCCCN3CCC(C)CC3)c([N+](=O)[O-])c2)cc1F	G9a block 71µM
CC(=C/c1ccccc1)/C=N/Nc1nc(N2CCCCC2)nc(N2CCCCC2)n1	none
Cc1cc(C)n(C(=O)CNC(=O)c2ccco2)n1	G9a block 71µM
Cn1c(SCC(=O)NC2CCCC2)nnc1-c1ccncc1	none (no result: G9a block)
COc1ccc(C)cc1NC(c1nnc(-c2ccccc2)o1)c1ccc(F)cc1Cl (stereo not drawn)	G9a block inconclusive (no result: Sfp inh, CCT modulator, MmCpn inh, PLK1 PBD inh)
Cc1ccc(Nc2c(-c3ccc(N4CCOCC4)cc3)nc3ncccn23)c(C)c1	G9a block 79µM
Cc1ccc2oc(-c3ccc(C)c(NC(=O)/C=C/c4ccco4)c3)nc2c1	none (no result: Sfp inh, CCT modulator, MmCpn inh, PLK1 PBD inh)
COc1ccccc1NC(=O)c1sc(-c2ccc(Cl)cc2)cc1N	none (no result: Sfp inh, CCT modulator, MmCpn inh, PLK1 PBD inh)
CCNc1c(NC(=O)c2ccccc2OCC)c(=O)oc2ccccc12	none (no result: Sfp inh, CCT modulator, MmCpn inh, PLK1 PBD inh)
O=C(Cn1c(=O)n(-c2ccccc2)c(=O)c2c3c(sc21)CCC3)c1ccc(Br)cc1	none (no result: Sfp inh, CCT modulator, MmCpn inh, PLK1 PBD inh)
COC(=O)C1=C(C)N(Cc2ccc(OC)cc2)C(=O)/C1=C\c1ccco1	G9a block 10µM
COc1ccccc1CNc1ncnc2onc(-c3ccc(Cl)cc3)c12	none (no result: Sfp inh, CCT modulator, MmCpn inh, PLK1 PBD inh)
COc1ccc(OC)c(NC(=O)CSc2nc3ccccc3c(=O)n2CCNC(C)=O)c1	none
FC(F)(F)c1ccccc1-n1c(CN2CCCCC2)n[nH]c1=S	PLK1 PBD inh inconclusive, G9a block 20µM
COc1ccc(NC(=O)c2sc3nc4c(cc3c2N)CN(Cc2ccccc2)CC4)cc1	none (no result: Sfp inh, CCT modulator, MmCpn inh, PLK1 PBD inh)
C[C@@H](NC(=O)[C@@H]1Cc2ccccc2CN1C(=O)OC(C)(C)C)C(=O)NC1CCCCC1	G9a block 79.4µM
COc1ccc(CNC(=O)CCNC(=O)N2CCn3c2nc2ccccc23)cc1	PLK1 PBD inh 24µM, G9a block 45µM
N#CN=c1snc(-c2ccccc2)n1-c1ccc(Cl)cc1	none (no result: Sfp inh, CCT modulator, MmCpn inh, PLK1 PBD inh, G9a block)
CCN(c1ccccc1)c1cc(NC)[n+](C)c(C)n1	none (no result: CCT modulator, MmCpn inh, PLK1 PBD inh, G9a block)
CC(Nc1ccc(Cl)cc1)c1cc(Cl)ccc1O (stereo not drawn)	none
CCOc1cc(CN2CCN(C(=O)c3cccc4ccccc34)CC2)ccc1OC	Sfp inh inconclusive, G9a block 22.4µM
COc1ccc(N2CCN(C(=O)c3ccc(CSc4ccccc4)cc3)CC2)cc1	G9a block inconclusive
COc1ccc(N2CCN(C(=O)COC(=O)COc3cc(C)cc(C)c3)CC2)cc1	G9a block 32µM (no result: Sfp inh)
Cn1c(=O)c([N+](=O)[O-])c(-n2cnc3ccccc32)c2ccccc21	Sfp inh inconclusive, VDR inhibitor 20µM
COCCCN1C(=O)/C(=C\c2ccc3c(c2)OCO3)C(C(=O)OC)=C1C	none
CN(C)c1ccc(N=Nc2cccc(F)c2)cc1	G9a block 10µM
Cc1ccc2oc(-c3ccc(Cl)c(NC(=O)c4ccc(OC(C)C)cc4)c3)nc2c1	none (no result: Sfp inh, CCT modulator, MmCpn inh, PLK1 PBD inh)
Cc1cc(C)cc(OCC(=O)Nc2ccc(N3CCCC3)cc2)c1	Sfp inh 56µM
Cc1cc(C(=O)Nc2nnc(C(F)(F)F)s2)cs1	CCT modulator -34
CCOc1ccccc1OCC(=O)Nc1ccc(N2CCCCC2)cc1	G9a block inconclusive
CC(Sc1nnc(Nc2ccccc2)s1)C(=O)Nc1nc(-c2ccccc2)cs1 (stereo not drawn)	G9a block inconclusive
CCc1ccc(NC(=O)Cn2nc(C(F)(F)F)c3c2CCCC3)cc1	none (no result: Sfp inh, CCT modulator, MmCpn inh, PLK1 PBD inh)

From PubChem
